From PubChem BioAssay AID1159580 (chemical genetic matrix, 2015)
Several values for one entry are separate records, joined by “and”; a condition that tells them apart may be missing. Equal values may be shown once. Screen size: about 5,500 compounds; about 2,000 (36%) were called active. Inconclusive results (about 18%) are left out. Cut-off read from the data, not from the text of the source: active = normalized growth mostly below about 0.91 (no sharp cut-off); inconclusive = no clear call, values can overlap the other calls; inactive = mostly above about 0.92. The list shows a part of the results.

Assay: chemical genetic growth profiling, strain panel (AID 1159580);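 note: tested at 20 µM; growth read once vehicle control cultures reached saturation at 30 °C; 1 = growth at the plate median or of vehicle wells; lower values mean less growth of the strain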
Conditions: S. cerevisiae deletion strains, growth OD

Measured: normalized growth

CN[C@@H]1[C@H](OC2[C@H](O[C@H]3[C@H](O)[C@@H](O)[C@H](N=C(N)N)[C@@H](O)[C@@H]3N=C(N)N)O[C@@H](C)[C@]2(O)C=O)O[C@@H](CO)[C@H](O)[C@H]1O (stereo not given in full)
inactive: locus YAL013W, strain DEP1, stronger effect = lower value 1 | locus YAL021C, strain ccr4, stronger effect = lower value 1 | locus YAL026C, strain drs2, stronger effect = lower value 0.993 | locus YAL030W, strain snc1, stronger effect = lower value 1.01 | locus YBL061C, strain skt5, stronger effect = lower value 1.01 | locus YBR009C, strain hhf1, stronger effect = lower value 0.988 | locus YBR021W, strain FUR4, stronger effect = lower value 1.02 | locus YBR023C, strain chs3, stronger effect = lower value 1 | locus YBR171W, strain sec66, stronger effect = lower value 1.01 | locus YBR229C, strain ROT2, stronger effect = lower value 1.02 | locus YBR231C, strain swc5, stronger effect = lower value 1.03 | locus YBR279W, strain paf1, stronger effect = lower value 0.999 | locus YCL011C, strain gbp2, stronger effect = lower value 0.992 | locus YCL016C, strain dcc1, stronger effect = lower value 0.98 | locus YCL029C, strain bik1, stronger effect = lower value 1.01 | locus YCL069W, strain vba3, stronger effect = lower value 1.01 | locus YCR088W, strain abp1, stronger effect = lower value 0.998 | locus YDL005C, strain med2, stronger effect = lower value 1.01 | locus YDL035C, strain GPR1, stronger effect = lower value 1.01 | locus YDL040C, strain nat1, stronger effect = lower value 0.999 | locus YDL074C, strain BRE1, stronger effect = lower value 1.01 | locus YDL101C, strain DUN1, stronger effect = lower value 1.01 | locus YDL134C, strain PPH21, stronger effect = lower value 1.01 | locus YDL185W, strain tfp1, stronger effect = lower value 0.996 | locus YDL192W, strain arf1, stronger effect = lower value 1.01 | locus YDR001C, strain nth1, stronger effect = lower value 0.987 | locus YDR069C, strain doa4, stronger effect = lower value 1.04 | locus YDR101C, strain arx1, stronger effect = lower value 1.01 | locus YDR137W, strain rgp1, stronger effect = lower value 1.03 | locus YDR159W, strain sac3, stronger effect = lower value 0.978 | locus YDR162C, strain NBP2, stronger effect = lower value 1 | locus YDR195W, strain ref2 1.04 | locus YDR297W, strain sur2, stronger effect = lower value 1.02 | locus YDR318W, strain mcm21, stronger effect = lower value 1.01 | locus YDR334W, strain swr1, stronger effect = lower value 1.01 | locus YDR335W, strain msn5, stronger effect = lower value 1.01 | locus YDR388W, stronger effect = lower value 1.02 | locus YDR392W, strain spt3, stronger effect = lower value 0.959 | locus YDR502C, strain sam2, stronger effect = lower value 1.02 | locus YEL003W, strain gim4, stronger effect = lower value 1.01 | locus YEL037C, strain rad23, stronger effect = lower value 1 | locus YEL061C, strain CIN8 (second series), stronger effect = lower value 1.01 | locus YEL061C, strain CIN8, stronger effect = lower value 1.01 | locus YER015W, strain faa2, stronger effect = lower value 1 | locus YER016W, strain bim1, stronger effect = lower value 0.987 | locus YER110C, stronger effect = lower value 1.03 | locus YER111C, strain swi4, stronger effect = lower value 1 | locus YER155C, strain BEM2 (second series), stronger effect = lower value 1.04 | locus YER155C, strain BEM2, stronger effect = lower value 0.995 | locus YER167W, strain BCK2, stronger effect = lower value 1.01 | locus YFR010W, strain ubp6, stronger effect = lower value 1.03 | locus YGL078C, strain dbp3, stronger effect = lower value 1 | locus YGL086W, strain mad1, stronger effect = lower value 1.01 | locus YGL167C, strain pmr1, stronger effect = lower value 1.02 | locus YGL173C, strain kem1, stronger effect = lower value 1.03 | locus YGL227W, strain vid30, stronger effect = lower value 0.998 | locus YGL240W, strain doc1, stronger effect = lower value 1.05 | locus YGL248W, strain PDE1, stronger effect = lower value 1.01 | locus YGL253W, strain hxk2, stronger effect = lower value 0.977 | locus YGR135W, strain pre9, stronger effect = lower value 1.01 | locus YGR229C, strain SMI1, stronger effect = lower value 1 | locus YGR252W, strain gcn5, stronger effect = lower value 1.01 | locus YHR013C, strain ard1, stronger effect = lower value 1.01 | locus YHR027C, strain rpn1, stronger effect = lower value 1 | locus YHR030C, strain SLT2, stronger effect = lower value 1.01 and 0.961 | locus YHR079C, strain IRE1 (second series), stronger effect = lower value 1.02 | locus YHR079C, strain IRE1, stronger effect = lower value 0.991 | locus YHR094C, strain hxt1, stronger effect = lower value 1.02 | locus YHR129C, strain ARP1, stronger effect = lower value 1.01 | locus YHR142W, strain chs7, stronger effect = lower value 1 | locus YHR200W, strain rpn10, stronger effect = lower value 1.02 | locus YIL066C, strain RNR3, stronger effect = lower value 1.02 | locus YIL073C, strain SPO22, stronger effect = lower value 1.05 | locus YIL125W, strain kgd1, stronger effect = lower value 1.01 | locus YIR030C, strain dcg1, stronger effect = lower value 1.01 | locus YJL092W, strain hpr5, stronger effect = lower value 1.01 | locus YJL095W, strain BCK1 (second series), stronger effect = lower value 1.01 | locus YJL095W, strain BCK1, stronger effect = lower value 1.01 and 0.996 | locus YJL115W, strain asf1, stronger effect = lower value 1.01 | locus YJL129C, strain trk1, stronger effect = lower value 1.02 | locus YJL134W, strain LCB3, stronger effect = lower value 1 | locus YJL154C, strain vps35, stronger effect = lower value 1 | locus YJL164C, strain tpk1, stronger effect = lower value 0.983 | locus YJL166W, strain qcr8, stronger effect = lower value 1.02 | locus YJL168C, strain set2, stronger effect = lower value 1.01 | locus YJL187C, strain SWE1 (second series), stronger effect = lower value 1.02 | locus YJL187C, strain SWE1, stronger effect = lower value 1.01 | locus YJR043C, strain POL32, stronger effect = lower value 1.01 | locus YJR066W, strain TOR1, stronger effect = lower value 0.978 | locus YJR075W, strain HOC1, stronger effect = lower value 1.01
